Assay [1] addresses Albumin (Bos taurus) (UniProt P02769). Description: compounds binding labelled BSA control protein – biochemical, small-molecule microarray, Alexa647 label, 635/667 nm fluorescence, artefact control for SMM control protein annotation, profiling panel (AID 1118).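 Note: score merges 667 nm emission intensity and signal-to-noise per printed compound spot.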 As to conditions: BSA-A647 binding, fluorescence 635 nm, higher = more signal.
Assay [2] in a line: probe aXIP binding to arrayed compounds – biochemical, NeuroSMM set, 635/667 nm fluorescence, primary screen (AID 1119).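 Note: probe is the protein aXip251-270 applied at 1 µg/mL to compound-printed slides; binding of probe to printed compounds measured as 667 nm fluorescence plus signal to noise.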 As to conditions: small-molecule microarray, higher = more signal, called active from +8 up or from −8 down.
A short description of assay [3]: probe aNOTCH3 binding on compound microarray – biochemical, small-molecule microarray, 635/667 nm fluorescence, primary screen (AID 1120).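 Note: probe is a biotin-tagged antibody raised against NOTCH3 rather than NOTCH3 protein; score merges spot fluorescence near 667 nm with spot signal to noise.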 As to conditions: higher = more signal.
Assay [4] can be described thus: probe aNOTCH2 binding on compound microarray – biochemical, small-molecule microarray, 635/667 nm fluorescence, primary screen (AID 1121).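 Note: score merges feature fluorescence read at 667 nm with its signal to noise.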 Particulars: higher = more signal.
In assay [5] the target is Carbonic anhydrase 2 (Homo sapiens) (UniProt P00918). The experiment in a line: compounds binding carbonic anhydrase 2 – biochemical, small-molecule microarray, Alexa647-labelled CAII, profiling panel (AID 1122). As to conditions: CAII-A647 binding fluorescence, higher = more signal.
A short description of assay [6]: COS7 lysate on small-molecule microarray, probe aHis, 635 nm (AID 1123).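 Note: z-score combines 667nm fluorescence intensity with signal-to-noise per printed compound spot.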 As to conditions: COS7 cell lysate, fluorescence, higher = more signal.
Assay [7] can be described thus: probe aLAP1 signal on lysate-treated microarray – cell lysate, small-molecule microarray, COS7 lysate, primary screen (AID 1124).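 Note: lysate comes from COS7 cells expressing LAP1 and is applied at 0.3 µg/mL; score merges spot fluorescence near 667 nm with signal-to-noise over triplicate slides.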 Particulars: probe aLAP1, fluorescence, higher = more signal.
Assay [8] has as its system Sam68 (KHDRBS1). The experiment in a line: compounds binding KHDRBS1 protein – biochemical, small-molecule microarray, 635 nm fluorescence, primary screen (AID 1125).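 Note: score merges 667 nm channel intensity with signal to noise over triplicate slides.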 As to conditions: higher = more signal.
In assay [9] the test system is Chordin-like protein 2 (CHRDL2). The experiment in a line: compounds binding chordin-like 2 – biochemical, small-molecule microarray, 635 nm fluorescence, primary screen (AID 1126).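 Note: printed compound slides probed with Chrdl2 protein at 4 µg/mL for 1 h at 4 C; score merges 667 nm emission intensity with signal to noise over three replicate slides.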 As to conditions: fluorescence 635 nm, higher = more signal.
Assay [10] concerns the target Concanavalin-A (Canavalia ensiformis) (UniProt P02866). Description: compounds binding concanavalin A lectin – biochemical, small-molecule microarray, Alexa647 label, 635 nm, artefact control for SMM control protein annotation, primary screen (AID 1127).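 Note: z combines 667 nm emission intensity with signal-to-noise across three replicate slides.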 Particulars: ConA-A647 binding fluorescence, higher = more signal.
Assay [11] can be described thus: compounds binding Alexa647 anti-His antibody – biochemical, small-molecule microarray, 635 nm fluorescence, artefact control for SMM control protein annotation, primary screen (AID 1128).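 Note: score merges feature fluorescence with signal-to-noise for each printed compound spot.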 As to conditions: higher = more signal.
The subject of assay [12] is Human papillomavirus type 1a E7 protein (residues 1-88). The experiment in a line: HPV1a E7 small-molecule binders, primary screen, biochemical, small-molecule microarray, residues 1-88, 635 nm (AID 1129). As to conditions: small-molecule microarray binding, fluorescence 635 nm; higher = more signal.
Assay [13] deals with Focal adhesion kinase 1 (Homo sapiens) (UniProt Q05397). The experiment in a line: PTK2 protein binding on printed compound slides – biochemical, small-molecule microarray, 635/667 nm fluorescence, BSA, DTT, primary screen (AID 1130).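 Note: composite of spot emission at 667 nm and signal to noise over triplicate slides.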 As to conditions: 635 nm fluorescence, higher = more signal.
Assay [14] deals with Fibrinogen (Alexa647-labelled). The experiment in a line: Alexa647-fibrinogen binding to printed small molecules – biochemical, small-molecule microarray, 635/667 nm fluorescence, artefact control for SMM control-protein annotation, profiling panel (AID 1131).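 Note: z-score merges 667 nm fluorescence with per-spot signal-to-noise over triplicate slides.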 Particulars: fibrinogen-A647 binding fluorescence, higher = more signal.
The target in assay [15] is Follistatin (Homo sapiens) (UniProt P19883). Description: FST protein binding to printed compounds – biochemical, small-molecule microarray, 635/667 nm fluorescence, primary screen (AID 1132). Particulars: 635 nm fluorescence, higher = more signal.
Assay [16] deals with Fibroblast growth factor 2 (Homo sapiens) (UniProt P09038). The experiment in a line: basic fibroblast growth factor binding to printed compounds – biochemical, small-molecule microarray, 635/667 nm fluorescence, primary screen (AID 1133). As to conditions: FGF2, fluorescence 635/667, higher = more signal.
Assay [17] is described as follows: JC-1 mitochondrial potential readout, lung cancer cells – cell-based, A549, JC-1 fluorescence, basal, 24 h, 100 nL, profiling panel (AID 1138).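 Note: A549 lung adenocarcinoma cells under basal conditions with no added stimulus; test concentration not given here.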 As to conditions: higher = more signal.
The subject of assay [18] is Lefty1. Description: Lefty1 protein binding to printed compounds – biochemical, small-molecule microarray, 635/667 nm fluorescence, primary screen (AID 1139). Particulars: fluorescence 635/667, higher = more signal.
Assay [19] concerns wheat germ agglutinin (Triticum aestivum), Alexa647-labelled. The experiment in a line: Alexa647-WGA lectin binding to printed small molecules – biochemical, small-molecule microarray, 635/667 nm fluorescence, artefact control for SMM control-protein annotation, profiling panel (AID 1140).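 Note: score merges 667 nm feature emission with signal to noise over triplicate slides.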 Particulars: WGA-A647 binding, 635 nm fluorescence, higher = more signal.
Assay [20] deals with Luciferin 4-monooxygenase (Photinus pyralis) (UniProt P08659). Description: inhibition of purified Photinus pyralis luciferase – biochemical, luminescence, purified enzyme, 2006 set, primary screen (AID 1141).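 Note: cell-free assay with purified firefly luciferase at 100 ng per well in PBS; test concentration not given here.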 As to conditions: purified firefly luciferase, SteadyGlo luminescence, 30 min; higher = more signal, called active from +8 up or from −8 down.

Activity calls are given as the source filed them.

Chain of Follistatin (Homo sapiens) (P19883 whole entry, looked up): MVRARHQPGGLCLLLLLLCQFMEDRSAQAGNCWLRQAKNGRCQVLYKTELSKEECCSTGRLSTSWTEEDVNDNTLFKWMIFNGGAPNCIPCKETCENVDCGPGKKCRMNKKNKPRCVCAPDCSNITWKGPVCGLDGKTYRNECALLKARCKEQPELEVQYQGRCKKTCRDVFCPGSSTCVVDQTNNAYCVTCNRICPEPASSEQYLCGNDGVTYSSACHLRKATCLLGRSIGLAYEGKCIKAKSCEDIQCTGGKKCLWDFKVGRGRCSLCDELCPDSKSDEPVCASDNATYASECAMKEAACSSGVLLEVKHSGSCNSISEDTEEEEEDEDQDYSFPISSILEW
Chain of Concanavalin-A (Canavalia ensiformis) (P02866 whole entry, looked up): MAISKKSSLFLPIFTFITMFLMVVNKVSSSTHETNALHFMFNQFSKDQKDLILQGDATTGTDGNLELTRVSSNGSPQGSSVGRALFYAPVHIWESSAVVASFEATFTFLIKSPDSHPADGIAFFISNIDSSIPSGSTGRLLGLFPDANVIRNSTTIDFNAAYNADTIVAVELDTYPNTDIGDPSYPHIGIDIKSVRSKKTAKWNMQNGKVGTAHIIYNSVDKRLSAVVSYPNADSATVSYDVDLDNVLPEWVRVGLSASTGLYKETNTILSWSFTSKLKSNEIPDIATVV
Chain of Fibroblast growth factor 2 (Homo sapiens) (P09038 whole entry, looked up): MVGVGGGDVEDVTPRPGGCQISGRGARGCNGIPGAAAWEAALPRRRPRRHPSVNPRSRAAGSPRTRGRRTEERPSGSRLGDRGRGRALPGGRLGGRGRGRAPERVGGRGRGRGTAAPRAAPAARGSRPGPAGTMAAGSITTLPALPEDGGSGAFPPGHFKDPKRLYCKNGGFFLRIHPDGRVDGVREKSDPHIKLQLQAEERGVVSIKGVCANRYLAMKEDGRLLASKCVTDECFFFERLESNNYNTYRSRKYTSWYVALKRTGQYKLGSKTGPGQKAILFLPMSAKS
Chain of Albumin (Bos taurus) (P02769 whole entry, looked up): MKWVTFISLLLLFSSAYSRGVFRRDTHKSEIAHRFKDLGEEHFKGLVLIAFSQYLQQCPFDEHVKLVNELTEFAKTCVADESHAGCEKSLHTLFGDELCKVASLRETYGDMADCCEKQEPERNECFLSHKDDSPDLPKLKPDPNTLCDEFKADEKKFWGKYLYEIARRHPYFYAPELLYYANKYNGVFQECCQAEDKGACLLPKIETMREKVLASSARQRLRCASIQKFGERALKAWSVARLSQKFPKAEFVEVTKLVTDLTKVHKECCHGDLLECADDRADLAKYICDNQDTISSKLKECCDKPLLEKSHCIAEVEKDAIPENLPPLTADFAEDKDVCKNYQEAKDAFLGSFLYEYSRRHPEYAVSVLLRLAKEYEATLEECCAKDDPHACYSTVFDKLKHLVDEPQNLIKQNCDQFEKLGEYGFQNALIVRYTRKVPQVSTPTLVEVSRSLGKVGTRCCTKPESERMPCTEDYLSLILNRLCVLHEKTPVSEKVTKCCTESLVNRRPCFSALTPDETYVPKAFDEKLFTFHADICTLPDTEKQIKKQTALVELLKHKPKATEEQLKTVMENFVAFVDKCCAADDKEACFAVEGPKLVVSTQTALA
Chain of Focal adhesion kinase 1 (Homo sapiens) (Q05397 whole entry, looked up): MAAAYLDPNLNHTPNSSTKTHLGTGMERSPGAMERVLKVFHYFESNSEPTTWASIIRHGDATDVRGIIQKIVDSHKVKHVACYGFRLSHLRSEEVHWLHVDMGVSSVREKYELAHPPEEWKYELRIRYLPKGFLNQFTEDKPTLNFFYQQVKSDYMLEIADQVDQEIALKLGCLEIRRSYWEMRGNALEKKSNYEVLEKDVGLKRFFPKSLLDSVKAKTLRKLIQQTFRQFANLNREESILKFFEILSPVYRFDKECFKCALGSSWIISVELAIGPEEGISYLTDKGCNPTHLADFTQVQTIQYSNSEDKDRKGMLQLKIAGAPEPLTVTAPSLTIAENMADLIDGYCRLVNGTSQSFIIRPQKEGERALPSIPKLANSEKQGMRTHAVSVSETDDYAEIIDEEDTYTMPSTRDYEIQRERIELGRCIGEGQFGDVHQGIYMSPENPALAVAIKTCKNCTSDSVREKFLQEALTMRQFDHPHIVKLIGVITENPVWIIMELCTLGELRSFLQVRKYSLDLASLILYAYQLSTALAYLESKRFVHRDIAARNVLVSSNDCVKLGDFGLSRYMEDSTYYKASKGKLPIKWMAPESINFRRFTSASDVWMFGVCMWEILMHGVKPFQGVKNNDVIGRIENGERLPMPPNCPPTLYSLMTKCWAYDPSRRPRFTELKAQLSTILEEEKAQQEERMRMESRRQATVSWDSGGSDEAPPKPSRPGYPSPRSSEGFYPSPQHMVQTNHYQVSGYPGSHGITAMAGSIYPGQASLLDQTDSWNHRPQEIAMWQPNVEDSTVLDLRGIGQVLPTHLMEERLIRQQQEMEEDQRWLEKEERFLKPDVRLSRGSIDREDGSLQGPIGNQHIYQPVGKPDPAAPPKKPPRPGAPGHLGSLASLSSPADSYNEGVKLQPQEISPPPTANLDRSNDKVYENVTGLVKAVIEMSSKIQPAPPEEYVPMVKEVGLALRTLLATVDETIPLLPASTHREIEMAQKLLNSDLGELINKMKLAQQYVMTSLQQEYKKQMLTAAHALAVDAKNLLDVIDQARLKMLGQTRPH
Chain of Luciferin 4-monooxygenase (Photinus pyralis) (P08659 whole entry, looked up): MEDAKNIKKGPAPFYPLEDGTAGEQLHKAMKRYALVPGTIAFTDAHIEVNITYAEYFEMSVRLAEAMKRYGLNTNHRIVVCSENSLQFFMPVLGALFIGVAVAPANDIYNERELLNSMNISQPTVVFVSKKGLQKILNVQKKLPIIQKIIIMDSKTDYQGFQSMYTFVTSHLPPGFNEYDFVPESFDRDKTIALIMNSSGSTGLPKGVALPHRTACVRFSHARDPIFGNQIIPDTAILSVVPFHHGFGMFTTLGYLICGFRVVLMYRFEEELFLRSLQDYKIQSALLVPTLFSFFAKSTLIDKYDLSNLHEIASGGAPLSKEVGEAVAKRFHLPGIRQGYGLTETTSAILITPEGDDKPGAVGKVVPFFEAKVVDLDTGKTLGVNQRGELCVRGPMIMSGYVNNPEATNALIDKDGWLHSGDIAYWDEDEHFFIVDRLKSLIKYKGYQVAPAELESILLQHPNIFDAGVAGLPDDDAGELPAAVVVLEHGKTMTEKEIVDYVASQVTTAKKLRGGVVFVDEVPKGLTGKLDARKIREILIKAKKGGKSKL

For the compound `CCCCCCc1nc(-c2ccc(OC)nc2)cc2c1[Si](C(C)C)(C(C)C)O[C@H]2c1ccccc1`, the composite z-score was -0.807 in assay [1]; -0.0864 in [3]; -0.166 in assay [4]; -0.0224 in assay [5]; 0.0277 in [6]; -0.08 in assay [7]. Moreover, the composite z-score is -0.187 in assay [8]; 1.12 in assay [9]; 0.0837 in assay [10]; -0.133 in assay [11]; -0.484 in [12]; 0.0202 in assay [13]. Further, the composite z-score was -0.51 in [14]; 0.885 in assay [15]; 0.896 in assay [16]; 1.44 in assay [18]; 0.211 in [19]. Further, in [2], the composite Z-score is 0.131 (inactive). Moreover, the values for the z-score in assay [17] and in assay [20] were -0.959 and 0.974 (inactive), respectively.
Take `NC(=O)NCC#Cc1ccc2c(c1)[C@]1(C(=O)N2)[C@H](C(N)=O)[C@H]2C(=O)O[C@H](c3ccccc3)[C@H](c3ccccc3)N2[C@@H]1c1ccc(O)cc1`: the composite z-score in assay [1] was -0.0636; in assay [3], 0.286; in [4], 0.668; in assay [5] it was 0.688; in assay [6], 3.15; in [7] it was 0.505. Also, the composite z-score is 0.652 in [8]; -0.034 in [9]; -0.279 in [10]; -0.407 in [11]; -0.655 in assay [12]; -0.209 in assay [13]. Moreover, the composite z-score was 0.513 in [14]; 0.336 in [15]; 0.383 in [16]; -1.01 in assay [18]; 0.623 in assay [19]. In assay [2], the composite Z-score is 1.42 (inactive). In addition, the z-score in [17] was -1.27; in assay [20], -0.192 (inactive).
In the case of `CCC(CC)C(O)C1C=CC2C(=O)NC(=O)C2N1Nc1ccc(Cl)cc1Cl` (stereo not given), the composite z-score is 0.869 in assay [1]; 0.237 in [3]; 0.0333 in assay [4]; 0.654 in [5]; 2.18 in assay [6]; 1.02 in assay [7]. Also, the composite z-score is 0.887 in assay [8]; -0.381 in [9]; 1.06 in [10]; 1.66 in [11]; 1.18 in [12]; 0.383 in assay [13]. In addition, the composite z-score in [14] is 0.952; in assay [15] it was 1.14; in assay [16], -0.0832; in assay [18] it was 0.359; in assay [19] it was 0.788. The composite Z-score in assay [2] was 0.818 (inactive). In addition, the results for the z-score in assay [17] and in assay [20] were -0.00434 and -0.533 (inactive), respectively.
Take `C=CCN1C(=O)[C@]2(O[C@H](CCn3cc([C@H](O)c4ccccc4)nn3)[C@@H]([Si](C)(C)c3ccc(OC)cc3)[C@@H]2C)c2cc(N3CCC3=O)ccc21`: the composite z-score was 0.621 in assay [1]; -0.226 in [3]; -0.0826 in [4]; 0.337 in assay [5]; 0.855 in [6]; 0.407 in assay [7]. In addition, the composite z-score in [8] amounted to 0.564; in assay [9], 0.587; in [10], 0.882; in [11], 0.211; in assay [12] it was 1.16; in assay [13], 0.309. The composite z-score is -0.713 in [14]; 1.28 in [15]; 0.792 in [16]; 1.2 in assay [18]; 0.386 in assay [19]. Also, the composite Z-score in [2] is 0.156 (inactive). In addition, the z-score in [17] is 1.37; in assay [20], 0.114 (inactive).
As to `O=C1c2ccccc2[C@](Cc2ccccc2I)(C(=O)NCCN2CCOCC2)[C@H](c2ccc(CO)cc2)N1Cc1ccccc1Cl`, the composite z-score is 0.517 in assay [1]; 0.223 in [3]; 0.385 in [4]; 0.652 in assay [5]; 1.82 in assay [6]; 0.754 in assay [7]. In addition, the composite z-score stood at 1.31 in [8]; 0.202 in assay [9]; 1.17 in assay [10]; 2.09 in assay [11]; 1.16 in [12]; 0.0936 in [13]. Besides, the composite z-score in assay [14] turned out to be 0.929; in assay [15], 1; in [16] it was 1.23; in assay [18] it was 0.526; in assay [19], 1.08. In addition, in assay [2], the composite Z-score is 0.322 (inactive). The values for the z-score in assay [17] and in assay [20] were 1.87 and -0.593 (inactive), respectively.
